Where “and” joins values, the source holds several entries; their conditions need not be identical. Identical values can stand only once. Out of some 5,500 compounds screened, about 2,000 (36%) were called active. Not shown: some 18% with an inconclusive outcome. Cut-off read from the data, not from the text of the source: active = normalized growth mostly below about 0.91 (no sharp cut-off); inconclusive = no clear call, values can overlap the other calls; inactive = mostly above about 0.92. The list shows a part of the results.
Assay: chemical genetic growth profiling, strain panel (AID 1159580);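 note: tested at 20 µM; growth read once vehicle control cultures reached saturation at 30 °C; 1 = growth at the plate median or of vehicle wells; lower values mean less growth of the strain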
Conditions: S. cerevisiae deletion strains, growth OD

Cc1c(OCC(F)(F)F)ccnc1CS(=O)c1nc2ccccc2[nH]1 (stereo not given)
normalized growth (locus YAL013W, strain DEP1, stronger effect = lower value): 0.992 (inactive) | normalized growth (locus YAL021C, strain ccr4, stronger effect = lower value): 1.01 (inactive) | normalized growth (locus YAL026C, strain drs2, stronger effect = lower value): 1.02 (inactive) | normalized growth (locus YAL030W, strain snc1, stronger effect = lower value): 1.03 (inactive) | normalized growth (locus YAL040C, strain CLN3, stronger effect = lower value): 0.959 (inactive) | normalized growth (locus YBL061C, strain skt5, stronger effect = lower value): 1.02 (inactive) | normalized growth (locus YBR009C, strain hhf1, stronger effect = lower value): 1.02 (inactive) | normalized growth (locus YBR021W, strain FUR4, stronger effect = lower value): 0.948 (inactive) | normalized growth (locus YBR023C, strain chs3, stronger effect = lower value): 1.02 (inactive) | normalized growth (locus YBR171W, strain sec66, stronger effect = lower value): 1.02 (inactive) | normalized growth (locus YBR229C, strain ROT2, stronger effect = lower value): 0.982 (inactive) | normalized growth (locus YBR231C, strain swc5, stronger effect = lower value): 1.05 (inactive) | normalized growth (locus YBR279W, strain paf1, stronger effect = lower value): 1 (inactive) | normalized growth (locus YCL011C, strain gbp2, stronger effect = lower value): 1.01 (inactive) | normalized growth (locus YCL016C, strain dcc1, stronger effect = lower value): 1.01 (inactive) | normalized growth (locus YCL029C, strain bik1, stronger effect = lower value): 0.971 (inactive) | normalized growth (locus YCL061C, strain MRC1 (second series), stronger effect = lower value): 0.997 (inactive) | normalized growth (locus YCL061C, strain MRC1, stronger effect = lower value): 1.02 (inactive) | normalized growth (locus YCL069W, strain vba3, stronger effect = lower value): 1 (inactive) | normalized growth (locus YCR088W, strain abp1, stronger effect = lower value): 1.01 (inactive) | normalized growth (locus YDL005C, strain med2, stronger effect = lower value): 1.02 (inactive) | normalized growth (locus YDL035C, strain GPR1, stronger effect = lower value): 0.997 (inactive) | normalized growth (locus YDL040C, strain nat1, stronger effect = lower value): 1.03 (inactive) | normalized growth (locus YDL074C, strain BRE1, stronger effect = lower value): 0.937 (inactive) | normalized growth (locus YDL101C, strain DUN1, stronger effect = lower value): 0.959 (inactive) | normalized growth (locus YDL134C, strain PPH21, stronger effect = lower value): 0.997 (inactive) | normalized growth (locus YDL185W, strain tfp1, stronger effect = lower value): 0.98 (inactive) | normalized growth (locus YDL192W, strain arf1, stronger effect = lower value): 0.977 (inactive) | normalized growth (locus YDR001C, strain nth1, stronger effect = lower value): 1.01 (inactive) | normalized growth (locus YDR069C, strain doa4, stronger effect = lower value): 1.01 (inactive) | normalized growth (locus YDR101C, strain arx1, stronger effect = lower value): 0.985 (inactive) | normalized growth (locus YDR137W, strain rgp1, stronger effect = lower value): 1.01 (inactive) | normalized growth (locus YDR150W, strain NUM1, stronger effect = lower value): 0.996 (inactive) | normalized growth (locus YDR159W, strain sac3, stronger effect = lower value): 1.02 (inactive) | normalized growth (locus YDR162C, strain NBP2, stronger effect = lower value): 0.976 (inactive) | normalized growth (locus YDR195W, strain ref2): 1.02 (inactive) | normalized growth (locus YDR297W, strain sur2, stronger effect = lower value): 1.02 (inactive) | normalized growth (locus YDR318W, strain mcm21, stronger effect = lower value): 0.959 (inactive) | normalized growth (locus YDR334W, strain swr1, stronger effect = lower value): 1.01 (inactive) | normalized growth (locus YDR335W, strain msn5, stronger effect = lower value): 1.01 (inactive) | normalized growth (locus YDR363W, strain ESC2, stronger effect = lower value): 0.933 (inactive) | normalized growth (locus YDR388W, stronger effect = lower value): 0.987 (inactive) | normalized growth (locus YDR392W, strain spt3, stronger effect = lower value): 1.03 (inactive) | normalized growth (locus YDR502C, strain sam2, stronger effect = lower value): 0.94 (inactive) | normalized growth (locus YEL003W, strain gim4, stronger effect = lower value): 1.03 (inactive) | normalized growth (locus YEL037C, strain rad23, stronger effect = lower value): 1.01 (inactive) | normalized growth (locus YEL061C, strain CIN8 (second series), stronger effect = lower value): 1.03 (inactive) | normalized growth (locus YEL061C, strain CIN8, stronger effect = lower value): 0.999 (inactive) | normalized growth (locus YER002W, strain NOP16, stronger effect = lower value): 1.02 (inactive) | normalized growth (locus YER015W, strain faa2, stronger effect = lower value): 1.02 (inactive) | normalized growth (locus YER016W, strain bim1, stronger effect = lower value): 1.03 (inactive) | normalized growth (locus YER110C, stronger effect = lower value): 0.969 (inactive) | normalized growth (locus YER111C, strain swi4, stronger effect = lower value): 1.01 (inactive) | normalized growth (locus YER155C, strain BEM2 (second series), stronger effect = lower value): 1.01 (inactive) | normalized growth (locus YER155C, strain BEM2, stronger effect = lower value): 0.988 (inactive) | normalized growth (locus YER167W, strain BCK2, stronger effect = lower value): 0.987 (inactive) | normalized growth (locus YFR010W, strain ubp6, stronger effect = lower value): 1.02 (inactive) | normalized growth (locus YGL078C, strain dbp3, stronger effect = lower value): 0.898 (active) | normalized growth (locus YGL086W, strain mad1, stronger effect = lower value): 0.987 (inactive) | normalized growth (locus YGL167C, strain pmr1, stronger effect = lower value): 1.03 (inactive) | normalized growth (locus YGL173C, strain kem1, stronger effect = lower value): 1.04 (inactive) | normalized growth (locus YGL227W, strain vid30, stronger effect = lower value): 1.02 (inactive) | normalized growth (locus YGL240W, strain doc1, stronger effect = lower value): 1.02 (inactive) | normalized growth (locus YGL248W, strain PDE1, stronger effect = lower value): 0.988 (inactive) | normalized growth (locus YGL253W, strain hxk2, stronger effect = lower value): 1.01 (inactive) | normalized growth (locus YGR078C, strain PAC10, stronger effect = lower value): 0.945 (inactive) | normalized growth (locus YGR135W, strain pre9, stronger effect = lower value): 0.944 (inactive) | normalized growth (locus YGR229C, strain SMI1, stronger effect = lower value): 0.951 (inactive) | normalized growth (locus YGR252W, strain gcn5, stronger effect = lower value): 0.943 (inactive) | normalized growth (locus YHR013C, strain ard1, stronger effect = lower value): 0.999 (inactive) | normalized growth (locus YHR027C, strain rpn1, stronger effect = lower value): 1.01 (inactive) | normalized growth (locus YHR030C, strain SLT2, stronger effect = lower value): 0.996 (inactive) and 0.482 (active) | normalized growth (locus YHR079C, strain IRE1 (second series), stronger effect = lower value): 0.976 (inactive) | normalized growth (locus YHR079C, strain IRE1, stronger effect = lower value): 0.632 (active) | normalized growth (locus YHR094C, strain hxt1, stronger effect = lower value): 0.994 (inactive) | normalized growth (locus YHR129C, strain ARP1, stronger effect = lower value): 0.991 (inactive) | normalized growth (locus YHR142W, strain chs7, stronger effect = lower value): 1.02 (inactive) | normalized growth (locus YHR200W, strain rpn10, stronger effect = lower value): 0.963 (inactive) | normalized growth (locus YIL066C, strain RNR3, stronger effect = lower value): 0.975 (inactive) | normalized growth (locus YIL073C, strain SPO22, stronger effect = lower value): 1.04 (inactive) | normalized growth (locus YIL125W, strain kgd1, stronger effect = lower value): 0.952 (inactive) | normalized growth (locus YIR030C, strain dcg1, stronger effect = lower value): 0.995 (inactive) | normalized growth (locus YJL092W, strain hpr5, stronger effect = lower value): 1.01 (inactive) | normalized growth (locus YJL095W, strain BCK1 (second series), stronger effect = lower value): 1.02 (inactive) | normalized growth (locus YJL095W, strain BCK1, stronger effect = lower value): 0.937 (inactive) and 0.468 (active) | normalized growth (locus YJL115W, strain asf1, stronger effect = lower value): 1.03 (inactive) | normalized growth (locus YJL129C, strain trk1, stronger effect = lower value): 1.04 (inactive) | normalized growth (locus YJL134W, strain LCB3, stronger effect = lower value): 1 (inactive) | normalized growth (locus YJL154C, strain vps35, stronger effect = lower value): 1.01 (inactive) | normalized growth (locus YJL164C, strain tpk1, stronger effect = lower value): 1.02 (inactive) | normalized growth (locus YJL166W, strain qcr8, stronger effect = lower value): 1.03 (inactive) | normalized growth (locus YJL168C, strain set2, stronger effect = lower value): 0.982 (inactive) | normalized growth (locus YJL187C, strain SWE1 (second series), stronger effect = lower value): 0.951 (inactive) | normalized growth (locus YJR043C, strain POL32, stronger effect = lower value): 0.979 (inactive) | normalized growth (locus YJR066W, strain TOR1, stronger effect = lower value): 0.767 (active)

Reference: PubChem BioAssay AID1159580 (chemical genetic matrix, 2015)
